Screens deposited in PubChem BioAssay by several laboratories.
MRP1 act: activators of MRP-1 | H69AR cells + doxorubicin, viability rescue, CellTiter-Glo | viability increase, % at 10 µM | 140,000 tested, 0.61% active;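 active = viability gain under doxorubicin at or above a set limit, the compound median plus 3 SD, cut at about 4.7% in these data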;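 also: MRP-1 overexpressing cells given doxorubicin 25 µM after compound pretreatment; 18-22 h compound pretreatment then 72 h with doxorubicin before readout; 0% = doxorubicin-only wells and 100% = vehicle-treated cells without doxorubicin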
MRP resist rev: compounds reversing MRP-mediated drug resistance | 85,000 tested, 0.04% active | H69AR cells + 2 uM doxorubicin, CellTiter-Glo, 72 h | differential viability (reversal), % at 10 µM;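 active = viability drop by adding the cancer drug above about 55%, with treated viability meeting a 40% cutoff, limit read from the data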;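 also: viability without doxorubicin minus viability with 2 µM doxorubicin for each compound; larger differential means the compound sensitizes cells more to doxorubicin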
CYP2C9 inhib: human CYP2C9 inhibition. 96,000 tested, 20% active. AID 777. inhibition, % at 5 µM. CYP2C9 Supersomes, luciferin-H conversion, luminescence. P11712;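 active = blocking of liver enzyme CYP2C9 beyond about 50% at 5 µM, limit read from the data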
CYP2C9 act: CYP2C9 (human) activation | recombinant CYP2C9, luciferin-H conversion, luminescence; active compounds read high; factor 1 = untreated enzyme, 0 = blocked | activation factor at 5 µM | P11712 | 96,000 tested, 1.4% active;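 active = activation factor of 2 or more for CYP2C9 at a 5 µM dose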;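 also: 0 = sulfaphenazole-blocked wells and 1 = vehicle-only wells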
CYP2C19 act: cytochrome P450 2C19 (human) activation; P33261; recombinant CYP2C19, luciferin-H EGE luminescence; active compounds read high; 0 = fully inhibited enzyme, 1 = untreated enzyme; activation factor at 5 µM; 96,000 tested, under 10 active; AID 1025;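 active = activation factor of at least 2 at 5 µM in the primary screen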;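 also: 0 = wells with 2.5 mM tranylcypromine and 1 = vehicle-only wells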
Target sequence (P33261 whole entry, looked up): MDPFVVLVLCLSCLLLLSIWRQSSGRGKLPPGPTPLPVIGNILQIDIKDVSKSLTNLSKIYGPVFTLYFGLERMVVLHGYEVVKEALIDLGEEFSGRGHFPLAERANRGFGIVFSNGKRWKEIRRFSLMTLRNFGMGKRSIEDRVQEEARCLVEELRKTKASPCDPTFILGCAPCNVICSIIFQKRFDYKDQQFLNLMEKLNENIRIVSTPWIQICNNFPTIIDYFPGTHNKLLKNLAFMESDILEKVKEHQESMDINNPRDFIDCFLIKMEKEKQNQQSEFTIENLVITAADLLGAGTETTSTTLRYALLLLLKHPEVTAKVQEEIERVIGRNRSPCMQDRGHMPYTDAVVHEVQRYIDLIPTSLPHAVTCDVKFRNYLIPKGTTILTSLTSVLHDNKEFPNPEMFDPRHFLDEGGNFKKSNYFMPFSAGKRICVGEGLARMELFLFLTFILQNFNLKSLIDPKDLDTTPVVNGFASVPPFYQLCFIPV
CYP2C19 inhib: blocks human cytochrome P450 2C19; CYP2C19 Supersomes, luciferin-H EGE luminescence, 30 min; 96,000 tested, 21% active; AID 778; inhibition, % at 5 µM; P33261;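 active = CYP2C19 inhibition above a set limit at 5 µM in the primary screen, cut at about 50% in these data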;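 also: plate controls were negative control wells for no effect and 2.5 mM tranylcypromine positive control for full effect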
Starred values were filed as active, the others as inactive; / = no result shown. Only some compounds are listed: those with a hit (about 21% of all), similar ones and a draw of the others.

SMILES | MRP1 act | MRP resist rev | CYP2C9 inhib | CYP2C9 act | CYP2C19 act | CYP2C19 inhib
COC(=O)c1cc(NCc2cccs2)ccc1N1CCOCC1 | -0.6 | 4.1 | 63.7* | 0.4 | 0.2 | 77.1*
O=C(CCn1c(=O)sc2ccccc21)NCc1ccccc1 | -3.6 | 5.0 | -89.7 | 1.9 | 0.2 | 80.1*
CCn1c(SCC(=O)NCCc2ccc(OC)c(OC)c2)nc2c1c(=O)n(C)c(=O)n2C | -0.9 | 4.8 | 8.3 | 0.9 | 0.9 | 9.2
S=c1[nH]nc(Cc2c[nH]c3ccccc23)o1 | -2.0 | -8.3 | 11.6 | 0.9 | 1 | -2.8
O=C(Nc1cccc(F)c1)N1CCN(C/C=C/c2ccccc2)CC1 | -2.1 | 1.3 | 22.1 | 0.8 | 0.8 | 23.7
Cc1ccc2nc(SCC(=O)Nc3nnc(SCC(N)=O)s3)[nH]c2c1 | -2.8 | / | 31.7 | 0.7 | 1 | 4.0
CC(NC(=O)Nc1ccc(F)cc1F)c1ccncc1 (centres undefined) | -2.8 | 5.8 | 43.1 | 0.6 | 0.2 | 79.6*
c1csc(-c2nn3c(C4COc5ccccc5O4)nnc3s2)c1 (centres undefined) | -0.5 | -4.0 | 51.2* | 0.5 | 0.4 | 57.9*
COc1ccc(N/C(C)=C2/C(=O)C(=O)N(CCO)C2c2ccc(Br)cc2)cc1 (centres undefined) | -0.3 | 23.4 | 51.9* | 0.5 | 0.4 | 59.6*
CSc1cccc(NC(=O)CCCOc2ccc(Cl)cc2Cl)c1 | -2.1 | / | / | / | / | /
CCN(CC)C(=O)Cn1cnc2sc(C(=O)N3CCN(c4ccc(OC)cc4)CC3)c(C)c2c1=O | -0.9 | 15.0 | 45.3 | 0.5 | 1 | 3.5
COc1ccc(S(=O)(=O)Cc2ccc(C(=O)N3CCN(c4ccc(Cl)cc4)CC3)o2)cc1 | -2.2 | -29.4 | 82.4* | 0.2 | 0.6 | 42.0
Cc1occc1C(=O)N1CCN(c2ccc(Cl)c(Cl)c2)CC1 | 2.8 | -15.6 | 82.6* | 0.2 | 0 | 98.4*
CCOC(=O)c1c(C)oc2cc(Br)c(OC(=O)N3CCOCC3)cc12 | -1.9 | 4.1 | 51.4* | 0.5 | 0.2 | 75.8*
Cc1csc(NC(=O)C(F)(F)F)n1 | -2.1 | / | / | / | / | /
CC(=O)Nc1nc(CC(=O)c2ccccc2)cs1 | / | -1.7 | -11.4 | 1.1 | 0.3 | 65.2*
O=C(Cc1ccccc1)Nc1cc(C(=O)c2ccccc2)ccc1N1CCOCC1 | -2.6 | 6.0 | 89.7* | 0.1 | 0.3 | 68.7*
CC1CC(N(C(=O)c2ccco2)c2ccccc2)c2ccccc2N1C(=O)c1ccco1 (centres undefined) | -1.9 | 0.2 | 87.8* | 0.1 | 0.1 | 91.1*
CN(CC1CCCO1)S(=O)(=O)c1ccc(C(=O)Nc2nc(-c3ccccn3)cs2)cc1 (centres undefined) | -3.7 | -19.4 | 25.7 | 0.7 | 0.9 | 12.6
CCCN1c2cccc3cccc(c23)S1(=O)=O | -1.0 | 5.6 | -336.3 | 4.4* | 0.1 | 89.9*
Cc1ccc(-n2nc(C)c(NC(=O)CCl)c2C)cc1 | -6.2 | / | / | / | / | /
COc1ccc(C2C(C(=O)NCCN(C)C)c3ccccc3C(=O)N2C)cc1OC (centres undefined) | -2.6 | -16.2 | -12.0 | 1.1 | 1.2 | -20.6
Cc1cc(C(=O)CN2C(=O)c3ccccc3S2(=O)=O)c(C)n1-c1ccccc1 | -1.3 | 7.9 | 66.3* | 0.3 | 0.2 | 78.8*
O=C(COC(=O)c1cccc(Cl)c1)Nc1cc(Cl)ccc1Oc1ccccc1 | -2.9 | / | / | / | / | /
COc1[nH]c(/N=C/c2ccccc2)c(C#N)c1C#N | 0.7 | 13.3 | 74.7* | 0.3 | 0.8 | 15.1
O=C(N/N=C/c1cccc(OC(=O)c2ccco2)c1)c1ccc(F)cc1 | 2.7 | / | / | / | / | /
Cc1csc(SCc2ccc(C(=O)O)cc2)n1 | 0.4 | / | -4.3 | 1 | 1 | -4.9
CC(=O)Oc1ccccc1C(=O)Oc1ccc(/C=N/n2cnnc2)cc1 | 0.2 | 19.0 | 95.0* | 0.1 | 0.6 | 42.7
